# Where “and” joins values, the source holds several entries; their conditions need not be identical. Equal entries are not always repeated. A number with no mark means an inactive call. Inconclusive results are not listed. Calls of active or inactive are those of the source. Unless noted, calls follow the shape of the dose curve; as a rule, active = well fitted curve in the direction sought with a large enough effect; inconclusive = small, poorly fitted or top-dose-only effect, or another doubt; inactive = no such curve, though single readings can be large; an effect the other way counts as inactive or inconclusive.
# Experiments:
# [1] = biological target: Cytochrome P450 1A2 (Homo sapiens) (UniProt P05177); assay: p450-cyp1a2 (AID 410; calls by dose curve;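 also: -100% = full effect of reference inhibitor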)
# Outline: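 Inhibition was calculated relative to 57 uM furafylline (full inhibition). The reaction used human CYP1A2 at 20nM with Luciferin-ME at its Km, 100uM, driven by an NADPH-regenerating system for 60 min at room temperature.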
# [2] = Stat Signaling Pathway (AID 446; active = well fitted curve in either direction with a large enough effect, not every such curve was filed as active;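 also: ME-180 cervical cancer cells given 40 pM IL-6 alongside compound; SIE-controlled beta-lactamase reporter measured as 460/530 nm FRET emission ratio; % is scaled to controls: 0 for no effect and ±100 for the full control effect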); conditions: ME-180 SIE beta-lactamase reporter, IL-6 stimulated, 5 h
# Outline: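 IL-6/STAT signaling read in ME-180 cells via an SIE beta-lactamase reporter. Stimulus was 40 pM IL-6 (its AC50) for 5 hrs, so both activation and inhibition register.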
# [3] = biological target: Mitogen-activated protein kinase 10 (Mus musculus) (UniProt Q61831); assay: JNK3 AlphaScreen Assay (AID 530; active = well fitted curve in either direction with a large enough effect, not every such curve was filed as active;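 also: kinase came from lysate of stimulated human HepG2 cells; signal reports phosphorylation of biotinylated GST-cJun 1-79 at Ser73 with 10 µM ATP; % is scaled to controls: 0 for no effect and ±100 for the full control effect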)
# Outline: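 Room-temperature AlphaScreen kinase assay; pre-activated HepG2 lysate as JNK3 source, biotin-GST-cJun(1-79) substrate, 10 uM ATP, compound 15 min preincubation.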
# [4] = Cell Viability - BJ (AID 421; calls by dose curve;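 also: potency is read from the fitted curve at half-maximal effect; cells exposed to compound for 40 hours at 37 °C before readout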); conditions: BJ fibroblast viability, qHTS
# Outline: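 Quantitative HTS: ATP depletion in BJ cells after 40 hr compound exposure in complete culture medium, detected with CellTiter-Glo; AC50 from standard Hill fits.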
# [5] = Cell Viability - Jurkat (AID 426;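 active = dose-dependent loss of cell ATP signal giving a full or clear fitted curve, ranked by lower potency value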;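 also: potency is read from the fitted curve at half-maximal effect; cells exposed to compound for 40 hours at 37 °C before ATP read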); conditions: qHTS
# Outline: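 Seed 5000 Jurkat E6-1 cells/well; add compound; incubate 40 hr at 37 °C; add CellTiter-Glo; wait 20 min at room temperature; read luminescence. Fit concentration-response with Hill equation for AC50.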
# [6] = Cell Viability - Hek293 (AID 427;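 active = compounds whose dose-response curve shows a full or clear partial loss of cell viability, called from curve shape rather than a numeric limit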;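 also: potency is read from the fitted curve at half-maximal effect; cells exposed to compound for 40 hours at 37 °C before reading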); conditions: qHTS
# Outline: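 AC50 values derive from Hill-modelled concentration-response of ATP-based luminescence, normalized between DMSO-only and 100 uM tamoxifen controls. Cells were exposed in complete culture medium for 40 hr at 37 °C before detection.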
# [7] = Cell Viability - HepG2 (AID 433; calls by dose curve;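 also: potency is read from the fitted curve at half-maximal effect; cells exposed to compound for 40 hours; potency for ATP loss meaning cytotoxicity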); conditions: qHTS
# Outline: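 ATP luminescence (CellTiter-Glo) after 40 h compound exposure, 37 °C, HepG2, 1500 cells/well, complete medium. Normalized: DMSO = basal, 100 uM tamoxifen = 100% inhibition. AC50 via standard Hill equation.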
# [8] = Cell Viability - SK-N-SH (AID 435; calls by dose curve; also: potency is read from the fitted curve at half-maximal effect); conditions: SK-N-SH neuroblastoma cell viability qHTS
# Outline: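 CellTiter-Glo ATP luminescence, 20 min RT read; cells pre-plated 5 hr, compound 40 hr at 37 °C, 1500 cells/well, complete medium. Normalized DMSO = 0, 100 uM tamoxifen = 100% inhibition; Hill-fit AC50.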
# [9] = Cell Viability - N2a (AID 540); conditions: N2a mouse neuroblastoma cell viability; activity change, negative = cytotoxicity: at 92.2 µM (top of the series);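 also: plate controls were DMSO alone for no effect and tamoxifen control for full effect; nearly all actives have a fitted effect of over 45% in size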
# Outline: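 First, 1500 N2a cells per well incubate 5 hr at 37 °C; next, compounds are added and incubated 40 hr at 37 °C; finally CellTiter-Glo is added and luminescence read after 20 min, with AC50 derived by Hill modeling.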
# [10] = Cell Viability - NIH 3T3 (AID 541); conditions: NIH 3T3 cell viability, qHTS; activity change, negative = cytotoxicity: at 92.2 µM (top of the series);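 also: cells exposed to compound for 40 hours; plate controls were DMSO alone for no effect and tamoxifen positive control for full effect; nearly all actives have a fitted effect of over 25% in size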
# Outline: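 AC50 values reflect concentration-dependent loss of intracellular ATP in NIH 3T3 cells after 40 hr treatment in complete culture medium, quantified by luciferase-based luminescence.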
# [11] = Cell Viability - HUV-EC-C (AID 542);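 also: cells exposed to compound for 40 hours; % is scaled to controls: 0 for no effect and ±100 for the full control effect; nearly all actives have a fitted effect of over 35% in size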
# Outline: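 Decrease in cellular ATP, quantified by luciferase luminescence, reflects toxicity in normal human vascular endothelial HUV-EC-C cells given compound for 40 hr in complete culture medium. Values are AC50s from concentration-response curves.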
# [12] = Cell Viability - H-4-II-E (AID 543);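 also: cells exposed to compound for 40 hours; nearly all actives have a fitted effect of over 35% in size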; also: potency is read from the fitted curve at half-maximal effect
# Outline: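 Here, cytotoxicity is measured in the rat hepatoma line H-4-II-E as loss of intracellular ATP after 40 hr compound treatment, detected by luciferase luminescence.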
# [13] = Cell Viability - SH-SY5Y (AID 544); conditions: SH-SY5Y neuroblastoma cell viability; viability change, negative = cytotoxic: at 92.2 µM (top of the series);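 also: cells exposed to compound for 40 hours; nearly all actives have a fitted effect of over 55% in size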; also: potency is read from the fitted curve at half-maximal effect;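 as to viability change, negative = cytotoxic: 0% = DMSO alone and -100% = 100 µM tamoxifen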
# Outline: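 Cytotoxicity is scored as a concentration-dependent fall in intracellular ATP in human SH-SY5Y cells treated 40 hr in complete culture medium. Potency is expressed as AC50 from a Hill equation fit.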
# [14] = Cell Viability - Renal Proximal Tubule (AID 545); conditions: renal proximal tubule cells viability, primary cells of rat origin; activity change, negative = cytotoxicity: at 91.7 µM (top of the series);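 also: cells exposed to compound for 40 hours; 0% = DMSO only and -100% = 100 µM tamoxifen; nearly all actives have a fitted effect of over 40% in size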
# Outline: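 Rat kidney proximal tubule cells, freshly isolated; 1000 cells/well, 5 hr settle, compound 40 hr 37 °C. CellTiter-Glo 20 min RT, luminescence read. AC50 by standard Hill fit.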
# [15] = Cell Viability - Mesenchymal (AID 546); conditions: mesenchymal cells viability, qHTS; activity change, negative = cytotoxicity: at 91.7 µM (top of the series);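 also: cells exposed to compound for 40 hours before reading; 0% = DMSO only and -100% = 100 µM tamoxifen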
# Outline: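 AC50 values reflect the drop in intracellular ATP in a human kidney mesenchymal line derived from normal glomeruli. Treatment lasts 40 hr at 37 °C in complete medium, and the signal comes from CellTiter-Glo luminescence.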
# [16] = NFAT Signaling Pathway (AID 444; active = well fitted curve in either direction with a large enough effect, not every such curve was filed as active;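 also: carbachol stimulus at about its EC50 of 1 µM final; % is scaled to controls: 0 for no effect and ±100 for the full control effect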); conditions: Jurkat NFAT-bla M1, carbachol, beta-lactamase ratio, 5 h; at 17.2 µM (top of the series)
# Outline: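 Read-out: CCF4 FRET ratio (460 nm/530 nm) after 1 h RT dye loading, used for %activity and AC50 from titration series. Cells: Jurkat NFAT-β-lactamase/M1 line, treated with compound plus 1 uM carbachol for 5 h, 37 °C.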
# [17] = AP1 Signaling Pathway (AID 357; active = well fitted curve in either direction with a large enough effect, not every such curve was filed as active;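 also: ME-180 reporter cells stimulated with EGF at its EC50 level; % is scaled to controls: 0 for no effect and ±100 for the full control effect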); conditions: ME-180 (cervical carcinoma) AP-1-bla reporter, EGF-induced, beta-lactamase ratio, 5 h; at 17.2 µM (top of the series)
# Outline: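 Read-out was the 460nm/530nm emission ratio (excitation 405nm) after CCF4 loading for 2.5 hours at room temperature. Cells carried an AP-1-driven beta-lactamase reporter, were stimulated with EC50 EGF plus compound for 5 hours, and AC50 values came from titrations.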
# [18] = biological target: Glucocorticoid receptor (Homo sapiens) (UniProt P04150); assay: GR-GFP Redistribution (AID 450;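 active = compounds whose dose series gives a full or clear partial fitted curve of increased nuclear translocation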; also: potency is read from the fitted curve at half-maximal effect); conditions: U2OS GR-GFP nuclear translocation, laser cytometry, 2 h
# [19] = biological target: Glucocorticoid receptor (Homo sapiens) (UniProt P04150); assay: GR-EFC Redistribution (AID 451; calls by dose curve; also: potency is read from the fitted curve at half-maximal effect); conditions: CHO-K1 GR-EFC translocation, beta-gal luminescence, 2 h
# Outline: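 Translocation of GR-ED fusion to nuclear EA restores b-gal, read by luminescence after 1 h room-temperature detection. Engineered CHO-K1 biosensor cells, 1,000/well, exposed 2 h at 37 C to titrations up to 46 uM final.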
# Sequence of Glucocorticoid receptor (Homo sapiens) (P04150 whole entry, looked up, the tested form may be a part): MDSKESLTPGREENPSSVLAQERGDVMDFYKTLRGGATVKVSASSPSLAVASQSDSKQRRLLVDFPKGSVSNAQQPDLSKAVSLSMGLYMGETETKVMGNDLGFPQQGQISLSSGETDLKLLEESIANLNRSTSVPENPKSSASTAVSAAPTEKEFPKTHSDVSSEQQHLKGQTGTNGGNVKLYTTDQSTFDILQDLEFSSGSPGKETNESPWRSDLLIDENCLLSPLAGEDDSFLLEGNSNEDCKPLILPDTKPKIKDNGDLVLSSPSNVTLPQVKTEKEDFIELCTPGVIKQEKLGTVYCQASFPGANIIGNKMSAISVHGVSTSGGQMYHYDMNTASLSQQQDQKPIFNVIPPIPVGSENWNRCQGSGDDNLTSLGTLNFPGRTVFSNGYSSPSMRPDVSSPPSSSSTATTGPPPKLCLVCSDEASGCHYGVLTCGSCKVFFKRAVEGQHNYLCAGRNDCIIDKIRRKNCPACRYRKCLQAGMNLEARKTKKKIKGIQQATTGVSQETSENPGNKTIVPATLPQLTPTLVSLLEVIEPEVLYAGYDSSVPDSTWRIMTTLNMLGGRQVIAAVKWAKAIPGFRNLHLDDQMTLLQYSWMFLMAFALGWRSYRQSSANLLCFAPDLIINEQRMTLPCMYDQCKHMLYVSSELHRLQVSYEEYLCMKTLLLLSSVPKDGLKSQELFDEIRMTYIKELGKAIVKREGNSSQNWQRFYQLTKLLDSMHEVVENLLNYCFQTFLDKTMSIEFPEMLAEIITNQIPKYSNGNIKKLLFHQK
# Sequence of Cytochrome P450 1A2 (Homo sapiens) (P05177 whole entry, looked up): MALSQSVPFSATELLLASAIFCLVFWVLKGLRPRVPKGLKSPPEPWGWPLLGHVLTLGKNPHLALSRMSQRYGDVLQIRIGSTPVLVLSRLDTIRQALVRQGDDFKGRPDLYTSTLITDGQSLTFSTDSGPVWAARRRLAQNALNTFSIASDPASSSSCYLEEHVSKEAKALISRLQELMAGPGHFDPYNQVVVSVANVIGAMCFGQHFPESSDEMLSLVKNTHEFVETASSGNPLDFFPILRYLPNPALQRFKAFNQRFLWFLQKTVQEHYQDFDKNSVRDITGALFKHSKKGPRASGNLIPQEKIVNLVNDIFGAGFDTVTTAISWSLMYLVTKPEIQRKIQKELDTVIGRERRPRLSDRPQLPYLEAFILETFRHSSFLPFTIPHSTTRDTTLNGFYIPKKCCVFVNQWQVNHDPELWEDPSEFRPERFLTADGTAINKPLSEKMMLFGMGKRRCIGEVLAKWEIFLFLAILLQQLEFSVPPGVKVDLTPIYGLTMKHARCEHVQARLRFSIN
smiles,measurement,setting,value
CN1[C@@H]2CC[C@H]1CC(OC(=O)c1c[nH]c3ccccc13)C2 (stereo partly specified),Potency,[1],inactive
same,"activity, negative = inhibition",[2]; at 38 µM (top of the series),-14.5%
same,outcome,[3],inactive
C=CCc1ccc(O)c(OC)c1,Potency,[4],> 92 µM
same,Potency,[5],> 92 µM
same,Potency,[6],> 92 µM
same,Potency,[7],> 92 µM
same,Potency,[8],> 92 µM
same,outcome,[3],inactive
same,Potency,[9],inactive
same,Potency,[10],inactive
same,Potency,[11],inactive
same,Potency,[12],inactive
same,Potency,[13],inactive
same,"activity change, negative = cytotoxicity",[14],5.39%
same,"activity change, negative = cytotoxicity",[15],5.14%
O=C1OC(c2ccc(O)cc2)(c2ccc(O)cc2)c2ccccc21,Potency,[4],> 92 µM
same,Potency,[6],> 92 µM
same,Potency,[7],> 92 µM
same,Potency,[8],> 92 µM
same,"activity change, negative = inhibition",[16],-4.2%
same,"activity, negative = inhibition",[2]; at 17.2 µM (top of the series),-16.8%
same,outcome,[3],inactive
same,Potency,[9],inactive
same,Potency,[10],inactive
same,Potency,[12],inactive
same,"activity change, negative = cytotoxicity",[15],-12.7%
CC(=O)O[C@H]1C[C@@H]2CC[C@@H]3[C@H](CC[C@@]4(C)[C@H]3C[C@H]([N+]3(C)CCCCC3)[C@@H]4OC(C)=O)[C@@]2(C)C[C@@H]1[N+]1(C)CCCCC1,"activity change, negative = inhibition",[17],10.4%
same,"activity, negative = inhibition",[2]; at 17.2 µM (top of the series),10.1%
same,Potency,[18],> 20.6 µM
C[C@]12CC[C@@H]3c4ccc(O)cc4CC[C@H]3[C@@H]1CC[C@@H]2O,Potency,[4],> 92 µM
same,Potency,[5],25.8 µM (active)
same,Potency,[7],> 92 µM
same,outcome,[3],inactive
same,Potency,[9],inactive
same,Potency,[11],inactive
same,"activity change, negative = cytotoxicity",[15],-23.1%
C/C=C(/C(=C/C)c1ccc(O)cc1)c1ccc(O)cc1,"activity, negative = inhibition",[2]; at 17.2 µM (top of the series),-10.4%
same,Potency,[18],> 20.6 µM
CN=C(NC#N)NCCSCc1csc(N=C(N)N)n1,Potency,[18],> 46 µM
same,Potency,[19],> 46 µM
COC1=CC(=O)C[C@@H](C)[C@]12Oc1c(Cl)c(OC)cc(OC)c1C2=O,Potency,[4],> 92 µM
same,Potency,[6],> 92 µM
same,Potency,[7],> 92 µM
same,outcome,[3],inactive
same,Potency,[9],inactive
same,Potency,[10],inactive
same,Potency,[11],inactive
same,Potency,[12],25.1 µM (active)
same,Potency,[13],25.1 µM (active)
same,"activity change, negative = cytotoxicity",[15],-20.5%
COc1ccc(CCN2CCC(Nc3nc4ccccc4n3Cc3ccc(F)cc3)CC2)cc1,"activity change, negative = inhibition",[17],-6.26% and 6.64%
same,"activity, negative = inhibition",[2]; at 17.2 µM (top of the series),-11% and -15.4%
same,Potency,[18],> 20.6 µM
same,Potency,[19],> 20.6 µM
same,outcome,[3],inactive

# Reference: PubChem BioAssay (NCATS)
